Laboratory results reported in PubChem BioAssay AID2732 (Emory University Molecular Libraries Screening Center, 2010).
About 8,200 (3.7%) of roughly 220,000 compounds were called active. Many of the other results were omitted from the sample, so actives are more common in it than they were. Values without a mark were called inactive.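 Rule for the calls: active = compounds that reduced the stress-induced luciferase reporter signal by more than about 70% of percent inhibition (limit read from the data); inactive = the rest.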

Assay: blockers of ER-stress CHOP reporter expression – cell-based, unfolded protein response, luciferase reporter, primary screen (AID 2732);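 note: 0% = tunicamycin plus vehicle and 100% = wells without tunicamycin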
Conditions: CHO-K1 CHOP-promoter luciferase, tunicamycin-induced, 15-18 h; at 10 µM; active compounds read high

Which inhibition does the source give for C#CCNc1ccc(C(=O)OCC)cc1 here?
Its inhibition is -15.6%.

For Cc1cc(C(=O)Cn2cnc3cc([N+](=O)[O-])ccc3c2=O)c(C)n1CC1CCCO1 (stereo unspecified), which inhibition is on record?
The inhibition was -28%.

With COc1ccc(NS(=O)(=O)c2ccc(N3CCOCC3)c(NC(=O)c3ccccc3Br)c2)cc1 as the compound, how does the inhibition read?
Its inhibition is -3.53%.

With O=C(CC(=O)Nc1ccc(Cl)c(Cl)c1)N/N=C/c1ccc(O)cc1 as the compound, how does the inhibition read?
Its inhibition is 23.4%.

Which inhibition does the source give for OC(COc1ccc2c(c1)CCC2)CN1CCN(c2cccc(Cl)c2)CC1 (stereo unspecified) here?
The inhibition was 44.8%.

Which inhibition does the source give for N/C(=N\S(=O)(=O)c1ccc(Cl)cc1)N1CCOCC1 here?
The inhibition was 13.5%.

For O=C(NC(=O)c1ccccc1N1CCCCC1)Nc1ccc(Br)cc1, which inhibition is on record?
Its inhibition is -4.77%.

For Nc1nc(Nc2ccccc2)nc(NCCO)c1[N+](=O)[O-], which inhibition is on record?
The inhibition was -4.79%.

With Cc1cccc(NC(=O)c2nnn(-c3cccc(C(F)(F)F)c3)c2N)c1 as the compound, how does the inhibition read?
The inhibition was 70.6% (active).

For Cc1cc(C)cc(N(CC(=O)N2CC=C(c3ccccc3)CC2)S(=O)(=O)c2c(C)noc2C)c1, which inhibition is on record?
The inhibition was 70% (active).

For CN(CC(=O)Nc1ccccc1[N+](=O)[O-])Cc1ccc(Br)cc1, which inhibition is on record?
Its inhibition is 5.7%.

Which inhibition does the source give for CCC1=C/C(=C\c2ccc3c(c2)OCO3)C(=O)S1 here?
The inhibition was 47.3%.

For COC(=O)c1cccc(NS(C)(=O)=O)c1, which inhibition is on record?
The inhibition was 27.4%.

For CCOc1ccc(N2CC(C(=O)N/N=C/c3sccc3C)CC2=O)cc1 (stereo unspecified), which inhibition is on record?
Its inhibition is 17.4%.

With O=C(OCC(=O)c1cccs1)C1=COCCO1 as the compound, how does the inhibition read?
The inhibition was 17.6%.

For Clc1ccc(C[n+]2cc(-c3ccc(Cl)cc3)n3c2CCC3)cc1, which inhibition is on record?
The inhibition was -2.43%.

For NS(=O)(=O)c1ccc(NC(=O)COC(=O)c2cc3ccccc3oc2=O)cc1, which inhibition is on record?
Its inhibition is 5.84%.

For O=C(Cn1cc(C(F)(F)F)ccc1=O)N/N=C/c1ccc(Cl)cc1Cl, which inhibition is on record?
The inhibition was 104% (active).

For Cc1ccc(NC(=S)N2CCCC(c3ccccc3)=N2)cc1, which inhibition is on record?
The inhibition was 16.8%.

With CCOC(=O)c1ccc(N=C2SC(C(=O)NC)CC(=O)N2CCc2ccccc2)cc1 (stereo unspecified) as the compound, how does the inhibition read?
The inhibition was -10.9%.

Which inhibition does the source give for CCCCSc1nnc2c(n1)OC=Nc1ccccc1-2 here?
The inhibition was -26.6%.

For Brc1ccc(-c2n(-c3ccccn3)c3ccccc3[n+]2-c2ccccn2)cc1, which inhibition is on record?
Its inhibition is 24.6%.

With CCC(=O)/C(=C(/O)c1ccccc1)c1nc2ccccc2[nH]1 as the compound, how does the inhibition read?
Its inhibition is -37.6%.

Which inhibition does the source give for CS/C(=C\C(=O)c1ccco1)Nc1ccccc1Cl here?
Its inhibition is 1.24%.

Which inhibition does the source give for Cc1[nH]n(-c2ccccc2)c(=O)c1/C=N/NC(=O)c1ccoc1C here?
Its inhibition is 51.5%.

With Cc1ccc(-n2nc(C)c(/C=N/NC(=O)c3cccs3)c2Cl)cc1 as the compound, how does the inhibition read?
Its inhibition is 99.7% (active).

Which inhibition does the source give for COc1ccc(CCNC(=O)CSc2nc3[nH]ncc3c(=O)n2-c2cccc(C(F)(F)F)c2)cc1OC here?
The inhibition was 16.4%.

With Cc1ccc(-c2cn3cc(C)ccc3n2)cc1 as the compound, how does the inhibition read?
Its inhibition is 95.9% (active).

For O=c1c2ccccc2c(-c2ccccc2)nn1Cc1ccccc1, which inhibition is on record?
Its inhibition is 43.8%.

For CCOc1cc(NC(=O)c2ccccn2)c(OCC)cc1NC(=O)c1ccc(OC)cc1, which inhibition is on record?
The inhibition was -5.86%.

For COc1ccc(CCNC2=CC(=O)CC(C)(C)C2)cc1, which inhibition is on record?
The inhibition was 6.34%.

Which inhibition does the source give for Nc1nc(SC23CC4CC(CC(C4)C2)C3)ns1 here?
The inhibition was 11.6%.

For CCOC(=O)Cn1c(=O)oc2cc(S(=O)(=O)NCC3CCCO3)ccc21 (stereo unspecified), which inhibition is on record?
The inhibition was 22.5%.

Which inhibition does the source give for CCC(=O)c1ccc(OCC(O)CN2CC(C)OC(C)C2)cc1 (stereo unspecified) here?
The inhibition was -8.55%.

With CNc1nnc(-c2ccco2)s1 as the compound, how does the inhibition read?
The inhibition was 7.19%.

With O=C(COc1cc(Cl)c(Cl)cc1Cl)NCCc1ccccn1 as the compound, how does the inhibition read?
The inhibition was -12.8%.

For O=C(Cc1ccc(Cl)c(Cl)c1)Nc1ccc(SC(F)F)cc1, which inhibition is on record?
Its inhibition is 88% (active).

Which inhibition does the source give for CC(=O)c1cc(NC(=O)c2ccccc2)c(=O)oc1/C=C/N(C)C here?
The inhibition was 11.8%.

Which inhibition does the source give for S=C(Nc1cccc(Cl)c1)Nc1ccc2cn[nH]c2c1 here?
The inhibition was -22.9%.

With Cc1ccc2nc(-c3cccc(Br)c3)cc(C(=O)Nn3cnnc3)c2c1 as the compound, how does the inhibition read?
Its inhibition is 6.71%.

Which inhibition does the source give for Cc1nc(COc2cccc(Cl)c2)sc1C(=O)/C=C/N(C)C here?
Its inhibition is -1.3%.

For COC(=O)Cc1ccc(Oc2ncc(C(F)(F)F)cc2Cl)cc1, which inhibition is on record?
The inhibition was 29.9%.

For O=C(N/N=C/c1ccccn1)c1ccc(S(=O)(=O)N2CCCCCC2)cc1, which inhibition is on record?
Its inhibition is -0.54%.

For O=C(Nc1ccc2c(c1)C(=O)OC2)Nc1cccc2ccccc12, which inhibition is on record?
The inhibition was 90.2% (active).

For O=C(Nc1ccccc1)OCc1cn(-c2ccc(Cl)cc2)nn1, which inhibition is on record?
The inhibition was -8.26%.

With Nc1ccccc1SC(C[N+](=O)[O-])c1ccccc1 (stereo unspecified) as the compound, how does the inhibition read?
Its inhibition is 46.3%.

With Cc1cc(Nc2ccc(Cl)cc2)nc(N2CCOCC2)n1 as the compound, how does the inhibition read?
The inhibition was 0.58%.

For CS(=O)(=O)c1ccc(Cl)c(NC(=O)Nc2ccccc2)c1, which inhibition is on record?
The inhibition was 2.73%.

Which inhibition does the source give for COc1cc(C(F)(F)F)nc2c(Br)c(C(C)(C)C)nn12 here?
Its inhibition is 15%.

For O=C(N/N=C/c1cccc([N+](=O)[O-])c1)c1ccncc1, which inhibition is on record?
Its inhibition is 5.76%.

With O=c1c(Cl)c(NCc2ccc(F)cc2Cl)cnn1C12CC3CC(CC(C3)C1)C2 as the compound, how does the inhibition read?
The inhibition was 78.6% (active).

Which inhibition does the source give for Cc1ccc(S(=O)(=O)NC(=O)N2CCCN(Cc3ccc(F)cc3)CC2)cc1 here?
The inhibition was 9.07%.

With CN(C)S(=O)(=O)c1cccc(-c2nn(-c3ccccc3)cc2/C=C2\SC(=S)N(CC(=O)O)C2=O)c1 as the compound, how does the inhibition read?
The inhibition was 4.39%.

With CN(C)c1nc(=Nc2cccc(Cl)c2)ss1 as the compound, how does the inhibition read?
Its inhibition is 74.4% (active).

With CCOc1cc(/C=C(\C#N)c2nc(-c3cccs3)c(NC(C)=O)s2)ccc1O as the compound, how does the inhibition read?
Its inhibition is -1.5%.

With O=C(N/N=C/c1ccc(OCc2ccccc2)cc1)c1ccc(O)cc1 as the compound, how does the inhibition read?
The inhibition was -37.6%.

For COc1ccc(CCN2C(=O)CC(N3CCC(C(N)=O)CC3)C2=O)cc1OC (stereo unspecified), which inhibition is on record?
The inhibition was -9.45%.

For O=C(Nc1ccc(Br)cn1)C1CCN(S(=O)(=O)c2cccs2)CC1, which inhibition is on record?
Its inhibition is 42.9%.

With CC1(C)CC(N2CCN(C(c3ccccc3)c3ccccc3)CC2)=CC(=[N+]2CCCCC2)C1 as the compound, how does the inhibition read?
The inhibition was 65.3%.

Which inhibition does the source give for CCc1nnc(NS(=O)(=O)c2ccc(N=Cc3c(C)[nH]n(-c4ccc(C)cc4)c3=O)cc2)s1 here?
The inhibition was -15.8%.

Which inhibition does the source give for N#CCC(=O)N/N=C/c1cn(Cc2ccc3ccccc3c2)c2ccccc12 here?
The inhibition was 1.95%.

With Oc1ccc(N=Cc2c(O)ccc3ccccc23)cc1 as the compound, how does the inhibition read?
The inhibition was 40.5%.

With O=C(c1ccccc1)c1ccc2nc(N3CCCCC3)c3nncn3c2c1 as the compound, how does the inhibition read?
Its inhibition is 19.1%.

For Cc1ccc(-c2csc(NC(=O)c3cccs3)n2)cc1, which inhibition is on record?
Its inhibition is 78.4% (active).

For C=CCn1cc(-c2cccc(C(F)(F)F)c2)cc(C#N)c1=O, which inhibition is on record?
Its inhibition is 5.76%.

With COC(=O)c1scc(S(=O)(=O)C(C)(C)C)c1-n1cccc1 as the compound, how does the inhibition read?
The inhibition was 6.86%.

Which inhibition does the source give for O=C(CNC(=O)c1cc(=O)[nH]c2ccccc12)Nc1ccc(F)c(F)c1 here?
Its inhibition is -18.5%.

Which inhibition does the source give for CCN(CC(=O)Nc1ccc(S(=O)(=O)N2CCCC2)cc1)CC(=O)Nc1cccc(OC)c1 here?
The inhibition was 2.69%.

Which inhibition does the source give for CN(C)S(=O)(=O)c1ccc(Cl)c(NC(=O)COC(=O)CC(NC(N)=O)c2ccc(Cl)cc2)c1 (stereo unspecified) here?
Its inhibition is -8.1%.

For COc1cccc(C(=O)Nc2nc3ccc(S(C)(=O)=O)cc3s2)c1, which inhibition is on record?
Its inhibition is 8.18%.

With Cc1cc(C)cc(OCc2nnc(SCC(=O)Nc3ccccc3)o2)c1 as the compound, how does the inhibition read?
The inhibition was 91.5% (active).

With COC(=O)C1NN=C(C(=O)c2ccc(Br)cc2)C1c1cccc(Br)c1 (stereo unspecified) as the compound, how does the inhibition read?
The inhibition was 75.1% (active).

Which inhibition does the source give for Nn1c(SCc2ccccc2)nnc1C1CCCCC1 here?
Its inhibition is -9.53%.

With CCOC(=O)c1ccc2c(c1)nc(C)n2CC as the compound, how does the inhibition read?
Its inhibition is 3.33%.

For CCN(CC(=O)Nc1cccc(S(N)(=O)=O)c1)Cc1nc2ccccc2c(=O)[nH]1, which inhibition is on record?
The inhibition was -6.72%.

Which inhibition does the source give for CC1(C)C=C2[C@H]3CC[C@@H]4[C@@]5(C)CCC(=O)C(C)(C)[C@@H]5CC[C@@]4(C)[C@]3(C)CC[C@@]2(C(=O)O)CC1 here?
The inhibition was 95% (active).

With N=C(N)SCc1cccc2ccccc12 as the compound, how does the inhibition read?
Its inhibition is 35.6%.

With COc1ccccc1N(CC(=O)Nc1ccc(C(F)(F)F)cc1)S(C)(=O)=O as the compound, how does the inhibition read?
Its inhibition is 12.5%.

For CSC1=NC2(C)CCCCC2C12C=CC(=O)C=C2 (stereo unspecified), which inhibition is on record?
Its inhibition is -8.01%.

For Cc1cc(C)nc(Nc2n[nH]c(-c3ccccc3N)n2)n1, which inhibition is on record?
The inhibition was -32.3%.

For COc1ccc(N(Cc2ccccc2)S(=O)(=O)c2cccc(C(=O)O)c2)cc1, which inhibition is on record?
Its inhibition is 3.03%.

With FC(F)(F)c1cc(C(F)(F)F)c2ccc(N3CCN(c4ccccc4)CC3)nc2n1 as the compound, how does the inhibition read?
Its inhibition is 96.8% (active).

With C=CCSc1nnc(NC(=O)c2ccc(NC(C)=O)cc2)s1 as the compound, how does the inhibition read?
Its inhibition is 6.97%.

Which inhibition does the source give for CCCNC(=O)c1c(N)n(-c2ccc(S(N)(=O)=O)cc2)c2nc3ccccc3nc12 here?
Its inhibition is -1.19%.

With CCOc1ccc(NS(=O)(=O)c2ccc(C)c(C(N)=O)c2)cc1 as the compound, how does the inhibition read?
Its inhibition is 16.6%.

For CCOC(=O)c1ccc(NC(=O)c2nc[nH]c2C(=O)NCc2ccccc2)cc1, which inhibition is on record?
Its inhibition is 94.5% (active).

With CCNc1nc(SCCOc2ccccc2)nc(N(C)C)n1 as the compound, how does the inhibition read?
The inhibition was 90.8% (active).

With Cc1c(C#N)c(NC(=O)c2ccccc2)n(Cc2ccccc2)c1C as the compound, how does the inhibition read?
Its inhibition is -4.55%.

Which inhibition does the source give for CC(NC(=O)C(=O)Nc1nccs1)c1ccccc1 (stereo unspecified) here?
Its inhibition is 24.1%.

For Cc1ccc(-n2ncc3c2ncn2nc(-c4ccco4)nc32)c(C)c1, which inhibition is on record?
The inhibition was 105% (active).

With CC(C)(C)c1ccc(Oc2ccc(N)cc2)cc1 as the compound, how does the inhibition read?
Its inhibition is 107% (active).

For CC(NCc1ccccc1OC1CCCC1)c1ccccc1 (stereo unspecified), which inhibition is on record?
The inhibition was 11.4%.

Which inhibition does the source give for O=C(NC(=O)N1CCSCC1)c1c(Cl)cccc1Cl here?
The inhibition was 12.1%.

Which inhibition does the source give for O=C(Nc1ccccc1N1CCCCC1)c1cccc(F)c1 here?
Its inhibition is 76% (active).

For Cn1c(SCC(=O)c2ccc(F)cc2)nnc1-c1ccccn1, which inhibition is on record?
The inhibition was 6.32%.

For Cn1c(=O)c2c(nc(N/N=C/c3cccs3)n2Cc2ccc(Br)cc2)n(C)c1=O, which inhibition is on record?
The inhibition was 79.6% (active).
